Assay outcomes deposited in PubChem by Johns Hopkins Ion Channel Center.
Compounds with a hit are over-represented: about 1.6% of the library has one in this group of screens.
KCNQ2 block: inhibitors of rat KCNQ2 potassium channel; O88943; CHO-K1 KCNQ2, FluxOR thallium flux, 20 min; hits give low values; B-score at 10 µM; hit rate 1.1% among 310,000;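 active means fluorescence ratio B-score at most minus 3 library SDs, with starting brightness B-score within 2 library SDs, cut at about -5.5 in these data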
Target sequence (O88943 whole entry, looked up): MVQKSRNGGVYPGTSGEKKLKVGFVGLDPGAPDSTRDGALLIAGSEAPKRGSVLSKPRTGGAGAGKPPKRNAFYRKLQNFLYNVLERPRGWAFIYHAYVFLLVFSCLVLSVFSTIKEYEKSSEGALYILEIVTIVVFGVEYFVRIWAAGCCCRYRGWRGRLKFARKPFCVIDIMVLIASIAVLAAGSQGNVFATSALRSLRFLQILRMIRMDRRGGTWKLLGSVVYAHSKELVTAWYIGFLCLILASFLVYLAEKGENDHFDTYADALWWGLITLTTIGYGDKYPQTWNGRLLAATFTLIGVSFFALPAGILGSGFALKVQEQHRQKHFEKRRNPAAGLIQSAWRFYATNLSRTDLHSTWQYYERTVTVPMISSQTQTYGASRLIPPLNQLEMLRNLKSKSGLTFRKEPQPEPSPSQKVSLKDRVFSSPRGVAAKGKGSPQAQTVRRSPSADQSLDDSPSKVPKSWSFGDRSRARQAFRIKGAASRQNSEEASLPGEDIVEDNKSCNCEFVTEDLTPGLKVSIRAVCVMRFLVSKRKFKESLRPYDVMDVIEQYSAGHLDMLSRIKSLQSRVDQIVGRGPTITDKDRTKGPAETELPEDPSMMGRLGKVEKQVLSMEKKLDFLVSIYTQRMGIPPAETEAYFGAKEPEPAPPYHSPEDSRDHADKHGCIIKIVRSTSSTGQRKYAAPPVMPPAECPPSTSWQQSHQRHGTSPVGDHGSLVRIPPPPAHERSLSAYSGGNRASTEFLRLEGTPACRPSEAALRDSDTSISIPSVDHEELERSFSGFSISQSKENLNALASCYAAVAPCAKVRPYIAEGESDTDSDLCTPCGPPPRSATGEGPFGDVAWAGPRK
KCNQ2 enhance: potentiators of rat KCNQ2 potassium channel; CHO-K1 KCNQ2, FluxOR thallium flux fluorescence; hits give high values; B-score at 10 µM; hit rate 0.54% among 310,000; AID 2239; O88943;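 active means fluorescence ratio B-score at least 3 SD of library B-scores, with initial fluorescence B-score within 3 of them, cut at about 5.3 in these data; same plate scores as AID 2156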;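 further: B-score of peak minus minimum over baseline fluorescence ratio after K+ and Tl+ stimulus; positive B-score means potentiation of KCNQ2 with more thallium influx and brighter signal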
KCNQ2 inh conf: rat KCNQ2 channel inhibition, confirmatory screen; shares compounds with KCNQ2 block; KCNQ2-expressing cells, thallium flux; hits give low values; activity change, negative = inhibition, % at 10 µM; hit rate 57% among 1,000;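 further: 0% = vehicle wells and values are ratio percent relative to vehicle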
KCNQ1 spec: KCNQ2 inhibitor that also affects human KCNQ1 channel | shares compounds with KCNQ2 block | KCNQ1-expressing cells, FluxOR thallium flux fluorescence; hits give low values | activity change, negative = inhibition, % at 10 µM | hit rate 15% among 1,000 | AID 493026;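 active means activity change at least 3 SD of negative controls below their mean in both duplicate wells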;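 further: CHO cells stably transfected with KCNQ1 and depolarized by potassium stimulus; peak minus minimum fluorescence over baseline after thallium addition; 0% = vehicle negative control and -100% = blank without thallium stimulus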
CHO Tl ctr: counter-screen for KCNQ2 inhibitors: effect in parental CHO cells. activity change, % at 10 µM. thallium flux counter-screen; hits give low values. hit rate 14% among 1,000. shares compounds with KCNQ2 block. AID 493029;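 further: 0% = vehicle negative controls with stimulus buffer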
KCNQ2 patch conf: rat KCNQ2 inhibition confirmed by electrophysiology | shares compounds with KCNQ2 block | KCNQ2-expressing cells, automated patch clamp current | calls only at 10 µM | hit rate 49% among 550
* = called active by the depositor; i = inactive; . = not tested or not shown; + = active, no number. Unless noted, how the calls were made is not given here.

SMILES	KCNQ2 block	KCNQ2 enhance	KCNQ2 inh conf	KCNQ1 spec	CHO Tl ctr	others
Cc1nn(-c2ccccc2)c(C)c1NC(=O)COC(=O)c1ccc(Cl)c(S(N)(=O)=O)c1	i	.	.	.	.
COc1ccc(C)cc1NC(=O)C(Sc1nncn1C)c1ccccc1 (stereo not drawn)	i	.	.	.	.
CNC(=O)c1c(NC(=O)c2cc(-c3cc(C)c(C)cc3O)n[nH]2)sc2c1CCCC2	i	.	.	.	.
COc1cc(/C=N/N=C(N)N)ccc1OCc1ccccc1Cl	-10*	-10	-26%*	i	i	KCNQ2 patch conf=i
Cc1ccc(-n2c(-c3ccc(Br)cc3)c[n+]3c2CCc2ccc4cccnc4c2-3)cc1	-12*	-12	-45%*	-36%*	-30%*
O/N=C/c1ccc2ccccc2n1	i	.	.	.	.
CN(C)c1ccnc(N(Cc2ccccc2)Cc2ccccc2)c1C#N	-7.2*	-7.2	i	i	i
CC1C(=O)C(C)C(c2ccc3c(c2)OCO3)NC1c1ccc2c(c1)OCO2 (stereo not drawn)	i	.	.	.	.
COc1ccc(OCC(=O)NC(=S)N2CCCc3ccccc32)cc1	i	.	.	.	.
Clc1ccc(CSc2cc3c(nn2)-c2ccccc2CC3)cc1Cl	-8.3*	-8.3	-27%*	i	i	KCNQ2 patch conf=i
CC(=O)C(Cc1ccccc1)NC(=O)CN(C)Cc1ccccc1Cl (stereo not drawn)	-8.5*	-8.5	i	i	i
S=c1[nH]nc(-c2ccncc2)n1/N=C/c1cn(-c2ccccc2)nc1-c1ccccc1	i	.	.	.	.
Cc1scc(-c2n[nH]c(=S)n2C(C)c2ccccc2)c1C (stereo not drawn)	i	.	.	.	.
COc1ccc(Cc2c(Cl)ncnc2Cl)cc1	i	.	.	.	.
CCn1c(SCC(=O)NNC(=O)c2ccc(C)cc2)nnc1C1CC1	i	1.4	.	.	.
Cc1cc(C)cc(OCC(=O)NN2Cc3ccccc3C2=N)c1	i	1.1	.	.	.
Cc1cc(=S)nc(-c2ccccn2)[nH]1	i	2.4	.	.	.
NC(=O)C1CCN(C(=O)Cc2ccsc2)CC1	i	.	.	.	.
Cc1oc(-c2ccccc2Cl)nc1CS(=O)(=O)CC(=O)N1CCOCC1	i	.	.	.	.
Cc1ccccc1C1c2[nH]c3ccccc3c2C[C@H]2C(=O)N(c3ccccc3C(=O)NCCCN3CCOCC3)C(=O)N12 (stereo partly drawn)	i	.	.	.	.
O=C(CCN1CCc2ccccc2C1)c1ccc2c(c1)OCCO2	-8.3*	-8.3	-16%*	i	i	KCNQ2 patch conf=+
Cc1ccc(NS(=O)(=O)c2cccc(C(=O)NCC(c3ccc(F)cc3)N3CCOCC3)c2)cc1 (stereo not drawn)	i	.	.	.	.
O=S(=O)(c1ccc2ccccc2c1)N(CC(O)COCc1ccco1)c1ccccc1 (stereo not drawn)	-8.9*	-8.9	-20%*	i	i	KCNQ2 patch conf=+
COCCNC(C(=O)Nc1cc(Cl)cc(Cl)c1)c1ccccc1 (stereo not drawn)	-8.1*	-8.1	-30%*	i	i	KCNQ2 patch conf=+
Cc1ccc(OCC(=O)N2CCN(c3nnc(-c4ccc(C)cc4)c4ccccc34)CC2)cc1	-7.7*	-7.7	-33%*	i	i	KCNQ2 patch conf=+
SMILES	KCNQ2 block	KCNQ2 enhance	KCNQ2 inh conf	KCNQ1 spec	CHO Tl ctr	others
O=C(CSc1ccsc1[N+](=O)[O-])Nc1cc(F)ccc1F	i	.	.	.	.
CC1(c2ccc([N+](=O)[O-])cc2)NC(=O)NC1=O (stereo not drawn)	i	.	.	.	.
COc1cc(OC)c(OC)cc1CN(C)CC1CCCN(CCc2ccccc2F)C1 (stereo not drawn)	i	0.01	.	.	.
CC(C)Cn1c(=O)c(C(=O)Nc2ccccc2S(N)(=O)=O)c(O)c2ccccc21	i	.	.	.	.
CC(C)OC(=O)CSc1nnc(CNc2cccc(Cl)c2)n1C	i	0.01	.	.	.
CN(C)Cc1c(-c2ccc(Cl)cc2)nc2ccc(Cl)cn12	i	.	.	.	.
COc1ccc(N2CCN(C(=O)CN(c3ccc(OC)cc3)S(=O)(=O)c3ccccc3)CC2)cc1	i	.	.	.	.
COC(=O)c1ccc(S(=O)(=O)N2Cc3ccccc3C2)cc1	i	1.5	.	.	.
COc1ccc(CC(=O)NCc2nnc(SCCOc3ccccc3)n2C)cc1	i	.	.	.	.
Cc1ccc(CN2CCN(/N=C/c3ccc(C)s3)CC2)c(C)c1	-7.9*	-7.9	i	i	i
O=C(O)CC1c2ccccc2C=Cc2ccccc21	i	.	.	.	.
Clc1nnc(Cl)c2c1ncn2Cc1ccccc1	i	1.9	.	.	.
COc1cc(Br)c(C2C(C#N)=C(N)Oc3n[nH]c(-c4cccnc4)c32)cc1OC (stereo not drawn)	i	1.1	.	.	.
CC1CCCC(NC(=O)CCNC(=O)c2ccccc2Cl)C1C (stereo not drawn)	i	.	.	.	.
CC1CC(C)(C)OC(C[N+]2(C)CCCCC2)O1 (stereo not drawn)	i	.	.	.	.
N#Cc1nc(COc2ccccc2)oc1N1CCC(Cc2ccccc2)CC1	-11*	-11	-30%*	i	i	KCNQ2 patch conf=i
COc1cccc(Oc2ccc(S(=O)(=O)N3CCCC3)cc2[N+](=O)[O-])c1	i	.	.	.	.
COc1cccc(OCC(O)CN2CCN(c3ccccn3)CC2)c1 (stereo not drawn)	i	0.33	.	.	.
OCC1(CCc2ccccc2)CCCN(CCCC(F)(F)F)C1 (stereo not drawn)	i	.	.	.	.
CCCN1CCC(=O)N([C@H](CN=[N+]=[N-])CC(C)C)CC1	i	.	.	.	.
CCOC(=O)c1c(C=O)c(C)n(Cc2ccc(C)cc2)c1C	i	.	.	.	.
CCOC(=O)N1CCC(NC(=O)CSCc2nc(-c3ccc(OC)cc3)oc2C)CC1	i	.	.	.	.
Cc1nc(NC(=O)CSc2nccn2C)sc1C(=O)N(C)C	i	.	.	.	.
COC(=O)CCC(=O)Nc1cccc2ccccc12	i	0.28	.	.	.
CCn1c(SC(C)C(=O)NC2CCCc3ccccc32)nnc1-c1cccs1 (stereo not drawn)	-8.4*	-8.4	i	i	i
SMILES	KCNQ2 block	KCNQ2 enhance	KCNQ2 inh conf	KCNQ1 spec	CHO Tl ctr	others
Cc1cccc(N2C(=O)c3ccccc3C2=O)n1	i	.	.	.	.
CSc1nc(Cl)c(Cc2ccc(OCC(C)C)cc2)c(N2CCOCC2)n1	-6.8*	-6.8	-24%*	i	i	KCNQ2 patch conf=i
O=C(C(O)c1ccccc1)N1N=C(c2ccccc2)CC1(O)C(F)(F)F (stereo not drawn)	i	.	.	.	.
Cc1cc(NC(=O)CCC(=O)N(CC(=O)NCC2CCCO2)c2ccc(C(C)C)cc2)no1 (stereo not drawn)	i	.	.	.	.
Cc1cccc2c1Sc1ccc(Cl)cc1CC2N1CCNCC1 (stereo not drawn)	-8.4*	-8.4	-42%*	-34%*	-28%*	KCNQ2 patch conf=+
CN(CC(=O)Nc1ccc(F)c(F)c1F)C(=O)c1ccc(=O)[nH]c1	i	1.1	.	.	.
CCOC(=O)N1CCC(n2c(SCC(=O)N3CCC(C)CC3)nc3ccccc3c2=O)CC1	-7.8*	-7.8	i	i	i
COc1ccc(CNC(=O)Nc2cccs2)cc1OC	i	1.9	.	.	.
